# PubChem BioAssay (Tox21)
# Records with an inconclusive call do not appear. A call without a number means that no potency is given here. Calls of active or inactive are those of the source. Unless noted, calls follow the shape of the dose curve; as a rule, active = well fitted curve in the direction sought with a large enough effect in the repeat runs; inconclusive = weak or mixed curves; inactive = no such curve, though single readings can be large; an effect the other way counts as inactive or inconclusive.
# How the values were obtained:
# [1] = qHTS assay to identify aromatase inhibitors - cell viability counter screen (AID 743084);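 also: cells stimulated with testosterone during compound exposure; nearly all actives have a fitted effect of over 55% in size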
# [2] = molecular target: Aryl hydrocarbon receptor (Homo sapiens) (UniProt P35869); assay: qHTS assay to identify small molecule that activate the aryl hydrocarbon receptor (AhR) signaling pathway (AID 743085); also: nearly all actives have a fitted effect of over 15% in size; also: potency is read from the fitted curve at half-maximal effect;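 as to activation: HG2L7.5c1 human HepG2 liver cells with stably integrated DRE-driven firefly reporter; series mostly up to about 70 µM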
# Aryl hydrocarbon receptor (Homo sapiens), sequence (P35869 whole entry, looked up): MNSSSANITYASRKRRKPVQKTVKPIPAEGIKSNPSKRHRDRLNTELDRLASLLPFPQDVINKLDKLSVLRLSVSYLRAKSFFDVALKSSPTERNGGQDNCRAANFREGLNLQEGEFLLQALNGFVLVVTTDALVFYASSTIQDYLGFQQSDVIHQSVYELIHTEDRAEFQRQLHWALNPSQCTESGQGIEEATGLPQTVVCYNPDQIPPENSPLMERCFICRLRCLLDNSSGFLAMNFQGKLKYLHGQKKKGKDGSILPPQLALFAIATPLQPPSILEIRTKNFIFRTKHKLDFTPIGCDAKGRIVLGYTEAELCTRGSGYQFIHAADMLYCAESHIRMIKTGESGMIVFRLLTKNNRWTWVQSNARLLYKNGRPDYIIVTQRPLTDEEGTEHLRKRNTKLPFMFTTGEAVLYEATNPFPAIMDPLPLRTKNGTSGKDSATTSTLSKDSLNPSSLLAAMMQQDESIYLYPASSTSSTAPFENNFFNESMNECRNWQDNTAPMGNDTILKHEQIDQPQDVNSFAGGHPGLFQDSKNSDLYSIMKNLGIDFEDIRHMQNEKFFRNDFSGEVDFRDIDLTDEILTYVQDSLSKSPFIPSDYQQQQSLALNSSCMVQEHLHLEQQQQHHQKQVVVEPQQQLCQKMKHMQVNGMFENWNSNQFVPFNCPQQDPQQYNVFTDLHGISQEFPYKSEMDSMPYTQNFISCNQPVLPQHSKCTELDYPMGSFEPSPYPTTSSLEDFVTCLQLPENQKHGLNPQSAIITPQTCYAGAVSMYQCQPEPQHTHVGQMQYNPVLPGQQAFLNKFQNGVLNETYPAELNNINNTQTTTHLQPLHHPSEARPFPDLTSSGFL
# Outline: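 HepG2 cells (HG2L7.5c1) stably carrying a firefly luciferase reporter driven by 20 dioxin responsive elements were exposed to compound for 24 h at 37C after a 5 h settling period; luminescence rise (ONE-Glo) indicated activation.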
# [3] = qHTS assay to identify small molecule that activate the aryl hydrocarbon receptor (AhR) signaling pathway - cell viability counter screen (AID 743086);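 also: HepG2 liver cells carrying the AhR DRE luciferase reporter; series mostly up to about 70 µM; nearly all actives have a fitted effect of over 45% in size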
# Outline: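 Cytotoxicity counter screen: CellTiter-Fluor signal (30 min, 37 C) in 4000 HepG2 cells/well carrying the DRE-luciferase reporter, following 24 h compound exposure at 37 C.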
# [4] = molecular target: Peroxisome proliferator-activated receptor gamma (Homo sapiens) (UniProt P37231); assay: qHTS assay to identify small molecule agonists of the peroxisome proliferator-activated receptor gamma (PPARg) signaling pathway (AID 743094; active = well fitted activation curve with a large enough effect in the signal ratio in the repeat runs, not every such curve was filed as active; the % refers to the signal ratio; also: potency is read from the fitted curve at half-maximal effect)
# Peroxisome proliferator-activated receptor gamma (Homo sapiens), sequence (P37231 whole entry, looked up): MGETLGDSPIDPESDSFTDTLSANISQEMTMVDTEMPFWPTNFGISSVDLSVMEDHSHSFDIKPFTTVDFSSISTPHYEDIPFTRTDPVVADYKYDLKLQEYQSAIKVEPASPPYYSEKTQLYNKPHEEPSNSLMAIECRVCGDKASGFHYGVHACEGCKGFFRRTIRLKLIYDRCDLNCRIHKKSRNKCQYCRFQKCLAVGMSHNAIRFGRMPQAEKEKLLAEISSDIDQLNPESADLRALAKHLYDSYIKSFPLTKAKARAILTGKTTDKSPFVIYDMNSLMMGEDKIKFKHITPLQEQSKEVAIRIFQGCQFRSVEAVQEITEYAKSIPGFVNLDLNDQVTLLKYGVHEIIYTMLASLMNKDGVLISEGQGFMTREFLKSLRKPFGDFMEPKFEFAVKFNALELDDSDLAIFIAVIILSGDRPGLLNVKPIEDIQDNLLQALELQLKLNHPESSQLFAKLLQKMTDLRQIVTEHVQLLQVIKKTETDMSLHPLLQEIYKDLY
# Outline: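 Reporter activation was scored by fluorescence of cleaved LiveBLAzer B/G substrate (1 h, room temperature) in PPARg-bla HEK293H cells previously treated 17 h at 37C with DMSO-dissolved compounds.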
# [5] = molecular target: Peroxisome proliferator-activated receptor gamma (Homo sapiens) (UniProt P37231); assay: qHTS assay to identify small molecule antagonists of the peroxisome proliferator-activated receptor gamma (PPARg) signaling pathway (AID 743191; calls by dose curve; also: series mostly up to about 63 µM; nearly all actives have a fitted effect of over 30% in size)
# Outline: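 Beta-lactamase reporter under UAS control in HEK293H PPARg-bla cells; compound treatment 17 h at 37C. Read-out: fluorescence intensity after 1 h room-temperature incubation with LiveBLAzer B/G FRET substrate.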
# [6] = qHTS assay to identify small molecule antagonists of the peroxisome proliferator-activated receptor gamma (PPARg) signaling pathway - cell viability counter screen (AID 743194); also: nearly all actives have a fitted effect of over 55% in size
# Outline: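 Viability was measured as CellTiter-Glo luminescence in GeneBLAzer PPARg UAS-bla HEK293H cells. These cells had been exposed 17 h at 37 C to compounds together with rosiglitazone at 50 nM final, with the beta-lactamase readout taken in the same wells.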
# [7] = qHTS assay for small molecule agonists of the antioxidant response element (ARE) signaling pathway (AID 743202; active = well fitted activation curve with a large enough effect in the signal ratio in the repeat runs, not every such curve was filed as active; the % refers to the signal ratio; also: potency is read from the fitted curve at half-maximal effect)
# Outline: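 Beta-lactamase reporter activity, read as fluorescence intensity, reflects ARE/Nrf2 pathway induction in HepG2 cells after 16 h compound exposure at 37 C; substrate loading was 2 h at room temperature.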
# [8] = qHTS assay for small molecule agonists of the antioxidant response element (ARE) signaling pathway - cell viability counter screen (AID 743203; calls by dose curve; also: nearly all actives have a fitted effect of over 55% in size)
# Outline: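 Viability counter screen: stably transfected ARE-bla HepG2 line, 16 hrs compound exposure at 37C/5% CO2, ATP-based CellTiter-Glo luminescence measured in the reporter wells.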
# [9] = qHTS assay for small molecule activators of the heat shock response signaling pathway - cell viability counter screen (AID 743209); also: nearly all actives have a fitted effect of over 50% in size
# Outline: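 Viability of HSE-bla HeLa cells is measured with CellTiter-Glo in the wells already used for the reporter read. Compound exposure lasts 5 h at 37 C, and luminescence is read after 30 min at room temperature.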
# [10] = qHTS assay for small molecule activators of the heat shock response signaling pathway (AID 743210; active = well fitted activation curve with a large enough effect in the signal ratio in the repeat runs, with a control signal flat, not every such curve was filed as active; the % refers to the signal ratio;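 also: HeLa cells with beta-lactamase reporter driven by heat shock elements; series mostly up to about 63 µM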)
# Outline: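 Fluorescence from a cleaved B/G FRET substrate (2.5 h, room temp) reports HSE-driven beta-lactamase in HeLa cells treated 5 h at 37 C with DMSO-dissolved compounds.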
SMILES,Potency [1],Potency [2],Potency [3],Potency [4],Potency [5],Potency [6],Potency [7],Potency [8],Potency [9],Potency [10]
COc1cc(N)c(Cl)cc1C(=O)NC1CCN(CCCOc2ccc(F)cc2)CC1OC (configuration not stated),inactive,inactive,inactive,inactive,inactive,inactive,inactive,inactive,inactive,inactive
CCC(=O)OC,inactive,inactive,inactive,inactive,inactive,inactive,inactive,inactive,inactive,inactive
C/C=C/C=C/C=O,inactive,inactive,inactive,inactive,inactive,,,inactive,inactive,inactive
OCCOCC#CCOCCO,inactive,inactive,inactive,inactive,inactive,inactive,inactive,inactive,inactive,inactive
CC(CN(C)C)C(C)(O)Cc1ccc(Cl)cc1 (configuration not stated),inactive,inactive,inactive,inactive,inactive,inactive,inactive,inactive,inactive,
O=C(O)c1ccc(OCCCOc2ccc(C(=O)O)cc2)cc1,inactive,inactive,inactive,inactive,,inactive,inactive,inactive,inactive,
Cc1ccc(CO)cc1,inactive,inactive,inactive,inactive,inactive,inactive,,inactive,inactive,inactive
CCCCC(CC)CN (configuration not stated),inactive,inactive,inactive,inactive,inactive,inactive,,inactive,,inactive
Cc1ccc(C(C)(C)O)cc1,inactive,inactive,inactive,inactive,inactive,inactive,inactive,inactive,inactive,inactive
Brc1cc2ccccc2c2ccccc12,inactive,inactive,inactive,inactive,inactive,inactive,inactive,inactive,inactive,inactive
CCCCCCCCCI,inactive,inactive,inactive,inactive,inactive,inactive,inactive,inactive,inactive,inactive
CCCCCCCC/C=C\CCCCCCCCO,inactive,inactive,inactive,inactive,inactive,inactive,inactive,inactive,inactive,inactive
Nc1cccc2c1CN(C1CCC(=O)NC1=O)C2=O (configuration not stated),inactive,inactive,inactive,inactive,inactive,inactive,inactive,inactive,inactive,inactive
CCCCOc1ccc(OCCCN2CCOCC2)cc1,inactive,inactive,inactive,inactive,inactive,inactive,,inactive,inactive,inactive
Cc1ccccc1S,inactive,inactive,inactive,inactive,inactive,inactive,,inactive,,
OC(CCN1CCCC1)(c1ccccc1)C1CCCCC1 (configuration not stated),inactive,inactive,inactive,inactive,inactive,inactive,inactive,inactive,inactive,inactive
CC(=O)OCC[N+](C)(C)C,inactive,inactive,inactive,inactive,inactive,inactive,inactive,inactive,inactive,inactive
FC(F)(F)c1ccccc1Cl,inactive,inactive,inactive,inactive,inactive,inactive,inactive,inactive,inactive,inactive
CN1C(C(=O)Nc2ccccn2)=C(O)c2sccc2S1(=O)=O,inactive,inactive,inactive,inactive,inactive,inactive,inactive,inactive,inactive,
CC[N+](CC)(CCNC(=O)C(=O)NCC[N+](CC)(CC)Cc1ccccc1Cl)Cc1ccccc1Cl,inactive,inactive,inactive,inactive,inactive,,inactive,,,inactive
C(=C\c1ccccc1)/c1ccccc1,inactive,76.3 µM (active),inactive,inactive,inactive,,,inactive,inactive,inactive
CN1CCCN=C1COC(=O)C(O)(c1ccccc1)C1CCCCC1 (configuration not stated),inactive,inactive,inactive,inactive,inactive,,inactive,inactive,inactive,inactive
CC(CCC(=O)O)C(=O)O (configuration not stated),inactive,inactive,inactive,inactive,inactive,inactive,,inactive,inactive,inactive
O=c1[nH]ncc2ccccc12,inactive,inactive,inactive,inactive,,inactive,inactive,inactive,inactive,
NCCNCCO,inactive,inactive,inactive,inactive,inactive,inactive,inactive,inactive,inactive,inactive

SMILES,Potency [1],Potency [2],Potency [3],Potency [4],Potency [5],Potency [6],Potency [7],Potency [8],Potency [9],Potency [10]
O=C1CCCCCCCCCCOCCCCO1,inactive,inactive,inactive,inactive,inactive,inactive,inactive,inactive,inactive,
CC(=O)Nc1ccc(C)cc1C,inactive,inactive,inactive,inactive,inactive,inactive,inactive,inactive,inactive,inactive
O=C(/C=C/c1ccc(O)c(O)c1)O[C@@H]1C[C@@](OC(=O)/C=C/c2ccc(O)c(O)c2)(C(=O)O)C[C@@H](O)[C@@H]1O,inactive,inactive,inactive,inactive,inactive,inactive,,,inactive,inactive
O=C(O)CCc1nc(-c2ccccc2)c(-c2ccccc2)o1,inactive,inactive,inactive,15.1 µM (active),inactive,,,inactive,inactive,inactive
NC(=O)c1ccncc1,inactive,inactive,inactive,inactive,inactive,inactive,inactive,inactive,inactive,inactive
Cc1ccc(OC(=O)c2ccccc2O)cc1,inactive,inactive,inactive,inactive,inactive,inactive,inactive,inactive,inactive,inactive
C1C[C@@H]2[C@H]3CC[C@H](C3)[C@@H]2C1,inactive,inactive,inactive,inactive,inactive,inactive,inactive,inactive,inactive,inactive
C=C(C)C(=O)OCCCCCCCCCCCCC,inactive,inactive,inactive,inactive,inactive,inactive,inactive,inactive,inactive,inactive
CCc1ccccc1,inactive,inactive,inactive,inactive,inactive,inactive,inactive,inactive,,inactive
O=C(CCCN1CC=C(n2c(=O)[nH]c3ccccc32)CC1)c1ccc(F)cc1,inactive,inactive,inactive,inactive,inactive,inactive,inactive,inactive,inactive,inactive
CC(C)=CCC/C(C)=C/CC/C(C)=C/CCC(=O)OC/C=C(\C)CCC=C(C)C,inactive,inactive,inactive,inactive,inactive,inactive,inactive,inactive,inactive,inactive
CC(O)c1ccccc1 (configuration not stated),inactive,inactive,inactive,inactive,,inactive,inactive,inactive,inactive,inactive
CCOC(=O)[C@H](CCc1ccccc1)N[C@@H](C)C(=O)N(CC(=O)O)C1Cc2ccccc2C1,inactive,inactive,inactive,inactive,,inactive,inactive,inactive,inactive,inactive
CC1=C(CC=O)C(C)(C)CCC1,inactive,inactive,inactive,inactive,,inactive,inactive,inactive,inactive,
CC1CC(C)C(=O)C1=O (configuration not stated),inactive,inactive,inactive,inactive,inactive,inactive,inactive,inactive,inactive,inactive
Cc1cc2c(OCC(CNC(C)(C)C)OC(=O)c3ccccc3)cccc2[nH]1 (configuration not stated),inactive,inactive,inactive,inactive,,inactive,inactive,inactive,inactive,inactive
CC(C)Nc1cccnc1N1CCN(C(=O)c2cc3cc(NS(C)(=O)=O)ccc3[nH]2)CC1,inactive,inactive,inactive,inactive,,inactive,,inactive,inactive,inactive
O=C1c2ccccc2C(=O)C1c1ccc(Br)cc1,inactive,11.9 µM (active),inactive,inactive,,inactive,,inactive,inactive,
C1COC1,inactive,inactive,inactive,inactive,,inactive,inactive,inactive,inactive,inactive
CC1(C)O[C@@H]2C[C@H]3[C@@H]4C[C@H](F)C5=CC(=O)C=C[C@]5(C)[C@H]4[C@@H](O)C[C@]3(C)[C@]2(C(=O)CO)O1,inactive,inactive,inactive,inactive,,inactive,inactive,inactive,inactive,inactive
CC(C)=CC(=O)C=C(C)C,inactive,inactive,inactive,inactive,,inactive,,inactive,inactive,inactive
O=C(CCc1ccc(O)cc1)c1c(O)cc(O)cc1O,inactive,inactive,inactive,inactive,,,31.3 µM (active),,inactive,
CC(=O)[C@H]1[C@H](C#N)C[C@H]2[C@@H]3CC=C4C[C@@H](O)CC[C@]4(C)[C@H]3CC[C@@]21C,inactive,inactive,inactive,inactive,,inactive,33.1 µM (active),inactive,inactive,inactive
CN(C)CCN1C(=O)c2ccccc2N(C)c2ccccc21,inactive,inactive,inactive,inactive,,inactive,inactive,inactive,inactive,inactive
